“And” between values parts separate entries of the source, which are not always exact repeats. Equal entries are not always repeated. Out of some 190,000 compounds screened, about 6,900 (3.6%) were called active. Rule as the data show it: active = inhibition above about 50%; inactive = the rest. The sample as a whole holds a higher share of actives than the screen did. A structure can be active in one record and inactive in another.

Huntingtin (Homo sapiens), sequence (P42858 whole entry, looked up, stated change not applied): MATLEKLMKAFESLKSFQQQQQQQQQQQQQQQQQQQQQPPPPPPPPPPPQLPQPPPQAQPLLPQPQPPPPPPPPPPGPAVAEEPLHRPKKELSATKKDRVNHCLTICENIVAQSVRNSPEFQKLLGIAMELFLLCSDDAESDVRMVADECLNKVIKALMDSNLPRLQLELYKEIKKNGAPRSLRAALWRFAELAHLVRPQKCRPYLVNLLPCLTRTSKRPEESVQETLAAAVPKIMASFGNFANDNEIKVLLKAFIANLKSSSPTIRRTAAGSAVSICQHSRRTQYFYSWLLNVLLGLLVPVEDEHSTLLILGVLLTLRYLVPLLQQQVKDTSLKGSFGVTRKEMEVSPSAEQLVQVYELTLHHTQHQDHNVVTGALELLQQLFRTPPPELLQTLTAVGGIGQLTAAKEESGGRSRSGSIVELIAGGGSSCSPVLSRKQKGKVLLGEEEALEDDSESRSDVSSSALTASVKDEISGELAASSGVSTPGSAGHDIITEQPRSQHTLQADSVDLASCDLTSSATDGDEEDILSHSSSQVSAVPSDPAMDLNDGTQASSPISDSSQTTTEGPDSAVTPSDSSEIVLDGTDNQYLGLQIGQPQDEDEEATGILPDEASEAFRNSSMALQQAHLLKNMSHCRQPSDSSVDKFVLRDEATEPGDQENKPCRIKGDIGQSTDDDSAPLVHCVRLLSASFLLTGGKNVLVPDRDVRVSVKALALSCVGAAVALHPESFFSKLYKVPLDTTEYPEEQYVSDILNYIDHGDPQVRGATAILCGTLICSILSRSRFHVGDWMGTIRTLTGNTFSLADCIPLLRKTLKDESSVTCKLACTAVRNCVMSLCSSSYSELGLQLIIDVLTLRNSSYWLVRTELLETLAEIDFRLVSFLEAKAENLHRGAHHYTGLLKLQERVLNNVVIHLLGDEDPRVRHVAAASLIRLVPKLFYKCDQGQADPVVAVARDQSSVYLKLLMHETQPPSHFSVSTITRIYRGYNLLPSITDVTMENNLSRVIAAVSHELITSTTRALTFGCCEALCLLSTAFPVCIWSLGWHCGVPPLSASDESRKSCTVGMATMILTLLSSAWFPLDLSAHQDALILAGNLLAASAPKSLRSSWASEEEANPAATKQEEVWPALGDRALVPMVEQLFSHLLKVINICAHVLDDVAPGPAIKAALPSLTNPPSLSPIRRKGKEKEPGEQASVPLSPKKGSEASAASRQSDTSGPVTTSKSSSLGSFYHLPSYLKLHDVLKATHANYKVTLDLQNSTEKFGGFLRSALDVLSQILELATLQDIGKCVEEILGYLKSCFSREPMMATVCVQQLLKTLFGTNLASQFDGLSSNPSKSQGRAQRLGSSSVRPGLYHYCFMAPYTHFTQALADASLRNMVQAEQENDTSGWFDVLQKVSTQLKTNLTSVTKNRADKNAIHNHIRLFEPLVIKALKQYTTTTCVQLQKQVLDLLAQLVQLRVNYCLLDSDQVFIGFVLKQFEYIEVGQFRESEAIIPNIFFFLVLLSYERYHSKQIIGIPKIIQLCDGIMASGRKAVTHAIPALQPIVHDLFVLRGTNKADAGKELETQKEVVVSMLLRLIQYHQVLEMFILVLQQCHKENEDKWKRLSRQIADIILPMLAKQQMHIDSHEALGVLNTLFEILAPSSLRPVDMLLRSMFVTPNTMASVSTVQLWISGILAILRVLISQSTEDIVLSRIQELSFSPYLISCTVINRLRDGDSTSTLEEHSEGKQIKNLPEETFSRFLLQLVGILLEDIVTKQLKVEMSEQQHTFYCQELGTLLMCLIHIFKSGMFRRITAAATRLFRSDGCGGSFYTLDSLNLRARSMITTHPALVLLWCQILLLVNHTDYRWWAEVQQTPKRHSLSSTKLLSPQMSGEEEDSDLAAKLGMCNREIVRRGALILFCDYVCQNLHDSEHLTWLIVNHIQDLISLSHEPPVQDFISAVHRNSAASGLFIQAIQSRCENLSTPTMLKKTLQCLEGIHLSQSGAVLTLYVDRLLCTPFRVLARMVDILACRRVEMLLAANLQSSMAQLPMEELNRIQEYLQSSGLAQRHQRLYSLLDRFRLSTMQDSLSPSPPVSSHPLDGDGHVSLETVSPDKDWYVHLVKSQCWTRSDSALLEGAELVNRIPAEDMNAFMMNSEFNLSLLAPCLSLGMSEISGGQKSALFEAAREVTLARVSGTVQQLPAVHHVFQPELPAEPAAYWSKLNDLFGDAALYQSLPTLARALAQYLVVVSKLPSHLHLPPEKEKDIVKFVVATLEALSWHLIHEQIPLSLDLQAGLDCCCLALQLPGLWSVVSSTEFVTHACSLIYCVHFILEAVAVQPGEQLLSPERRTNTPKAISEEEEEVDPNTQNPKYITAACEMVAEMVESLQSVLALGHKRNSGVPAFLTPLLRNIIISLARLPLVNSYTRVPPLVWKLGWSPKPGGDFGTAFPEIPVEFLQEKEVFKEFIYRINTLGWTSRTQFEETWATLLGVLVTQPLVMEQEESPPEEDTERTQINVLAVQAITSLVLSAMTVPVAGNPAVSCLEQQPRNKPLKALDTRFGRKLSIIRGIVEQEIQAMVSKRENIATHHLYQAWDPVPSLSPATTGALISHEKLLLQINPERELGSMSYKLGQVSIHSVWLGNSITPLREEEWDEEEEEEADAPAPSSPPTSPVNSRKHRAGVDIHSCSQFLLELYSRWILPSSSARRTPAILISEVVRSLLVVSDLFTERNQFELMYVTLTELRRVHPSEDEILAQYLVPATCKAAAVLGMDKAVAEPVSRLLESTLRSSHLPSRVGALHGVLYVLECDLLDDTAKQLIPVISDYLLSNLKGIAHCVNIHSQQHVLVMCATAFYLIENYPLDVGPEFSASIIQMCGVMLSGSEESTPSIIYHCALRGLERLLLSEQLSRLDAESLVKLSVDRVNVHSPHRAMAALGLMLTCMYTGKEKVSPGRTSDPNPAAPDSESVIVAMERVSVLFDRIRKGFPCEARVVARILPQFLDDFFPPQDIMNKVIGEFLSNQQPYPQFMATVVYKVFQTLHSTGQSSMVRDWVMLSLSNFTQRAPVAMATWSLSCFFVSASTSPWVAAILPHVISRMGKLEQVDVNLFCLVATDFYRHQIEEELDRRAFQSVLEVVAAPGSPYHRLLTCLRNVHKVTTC

The experiment concerns the target Huntingtin (Homo sapiens) (UniProt P42858). Description: mutant huntingtin-calmodulin interaction inhibitors – biochemical, AlphaScreen, primary screen (AID 1671202).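 Also: 0% = both proteins with DMSO and 100% = one protein alone.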 The note with it: AlphaScreen His-mHTT/GST-CaM binding, luminescence; at 15 µM, stronger effect = higher value. (In general: In Alpha technology, singlet oxygen from a donor bead excites a nearby acceptor bead.)
Consider `COc1ccc(OC)c(C=C2Oc3c(ccc(O)c3CN3CCCCC3C)C2=O)c1` (configuration not stated), for which the inhibition – broadly, the relative decrease from the control value, in per cent – is -1.3% (inactive).
With `CC1(C)Cc2ccccc2-c2nc(NCCO)n(Cc3ccccc3)c(=O)c21` the figure was 15% (inactive).
The figure for `CC1CCN(c2ccc(N)cc2)CC1` is 79.6% (active).
With `CCCC(=O)NC(Nc1ccccc1OC)C(Cl)(Cl)Cl` (configuration not stated) the figure was -3% (inactive); with `CC(=O)C1=C(C)NC(SCC(=O)c2ccccc2)=C(C#N)C1c1ccc(Br)cc1` (configuration not stated), -23.7% (inactive); with `O=C(Cc1ccc(Cl)cc1)N1CCN(c2ccc(Cl)cc2[N+](=O)[O-])CC1`, 58.1% (active) and 44% (inactive).
As to `O=C(CSC1=Nc2ccccc2C2=NC(Cc3ccccc3)C(=O)N12)NC1CCCCC1` (configuration not stated), the inhibition is 39% (inactive).
With `COc1ccc(CNc2nccs2)cc1` the figure was 5.7% (inactive); with `COCCCNC(=O)C1CCN(c2nnc(-c3ccccc3)o2)CC1`, 2.64% (inactive); with `Cc1ccc(N2C(=O)CC(Nc3ccc(N4CCOCC4)cc3)C2=O)c(Br)c1` (configuration not stated), 60.1% (active) and 18.3% (inactive).
With `CCOc1cc(/C=C2\C(=O)NN(c3cccc(Cl)c3)C2=O)ccc1O` the figure was 8% (inactive).
With `COc1cc(C(=O)N2CCC(CC(=O)NCc3ccccn3)CC2)cc(OC)c1OC` the figure was 19.9% (inactive).
For `O=C(Nc1ccccc1)Oc1cccc2cccnc12`, the inhibition is 93.6% (active).
As to `COc1ccc(N2C(=O)C3CCCN3C2c2cccs2)cc1` (configuration not stated), the inhibition is -7.68% (inactive).
The figure for `COc1ccc(C2CC(C(F)(F)F)n3ncc(C(=O)Nc4cc(C)ccc4C)c3N2)cc1OC` (configuration not stated) is 27% (inactive); for `CN(C)c1ncccc1NC(=O)c1ccc(C#N)cc1` it is 4.1% (inactive).
With `COc1ccc(-n2c(-c3cccc([N+](=O)[O-])c3)cn3c4c(=O)n(C)c(=O)n(C)c4nc23)cc1` the figure was 4% (inactive); with `CCOc1ccc2nc(C(=O)Nc3ccc(Br)cc3)sc2c1`, -2% (inactive); with `CCCCN(C)S(=O)(=O)c1ccc(C(=O)Nc2nnc(C)o2)cc1`, 32% (inactive).
The figure for `O=S(=O)(c1cc(Br)ccc1Br)N1CCOCC1` is -4% (inactive).
On to `CC(=O)c1nc2sc(C)c(C)c2[nH]1`, for which the inhibition was -3.74% (inactive).
With `Cc1cccc(OCC(O)CNC2CCCC2)c1` (configuration not stated) the figure was -1.4% (inactive).
In the case of `CCOc1cc(/C=C2\NC(=O)NC2=O)cc(Cl)c1OC(C)C`, the inhibition is 14% (inactive).
As to `CCN(CC)CCC(c1cc(OC)c(OC)c(OC)c1)c1c(OC)cc(OC)c2c(-c3ccccc3)cc(=O)oc12` (configuration not stated), the inhibition is -4.8% (inactive).
With `CC(=O)c1cccc(N=Cc2cc([N+](=O)[O-])ccc2O)c1` the figure was 6% (inactive); with `CCCN1CCn2cc(C(=O)N3CCN(c4ccccc4)CC3)nc2C1`, 63% (active).
The figure for `Fc1ccc(Nc2ncc3c(n2)CCN(Cc2ccccc2)C3)cc1` is -7.34% (inactive).
With `Clc1ccc(C2C=C(c3cccc(Br)c3)Nc3nnnn32)c(Cl)c1` (configuration not stated) the figure was -5% (inactive); with `Cn1c(C(=O)NCc2ccco2)cc2c1CCN(Cc1ccc(F)cc1)C2`, 40.4% (inactive); with `O=C(CN1C(=O)S/C(=C\c2ccccc2)C1=O)Nc1ccccc1Cl`, -5% (inactive).
In the case of `CNC(=O)N1CCCC(c2cccc(C(=O)NCc3ccccc3C(F)(F)F)c2)C1` (configuration not stated), the inhibition was -2.02% (inactive).
Consider `COc1ccc(SC[C@H](Cc2ccccc2)N2CCN(CCc3ccccc3)CCC2=O)cc1`, for which the inhibition is 92.2% (active).
The figure for `CCOc1ccc(C2CC(c3ccccc3Cl)n3nc(N)nc3N2)cc1` (configuration not stated) is 36.1% (inactive).
The figure for `CS(=O)(=O)N1CCc2cc(NC(=O)Nc3ccccc3)ccc21` is 12.4% (inactive); for `CCOC(=O)C1CCCN(CC(O)COC2CC3CCC2(C)C3(C)C)C1` (configuration not stated) it is 6.9% (inactive); for `O=C1OC(c2cccc(Br)c2)=N/C1=C\c1ccc(I)cc1` it is 5% (inactive).
For the compound `COc1ccc(CC(=O)NC(c2ccccc2)c2ccccc2)cc1OC`, the inhibition is 53.3% (active).
With `Brc1ccc(CNC23CN4CN(CN(C4)C2)C3)cc1` the figure was 2% (inactive); with `COc1ccc2cc(-c3nnc(NC4CCCCC4)s3)c(=O)oc2c1`, -11% (inactive); with `COCC(=O)N1CCCN(c2nc3c(s2)c(C)nn3-c2ccc(C)cc2)CC1`, 45.2% (inactive).
In the case of `CCOC(=O)c1ccc(OCC2c3cc(OC)c(OC)cc3CCN2C(=O)c2ccccc2OC)cc1` (configuration not stated), the inhibition was 34.4% (inactive).
As to `O=C(Nc1nc2ccccc2s1)c1ccc2c(c1)OCO2`, the inhibition is 17.1% (inactive).
The figure for `O=C1NN=C(c2ccccc2)/C1=C/c1ccc(-c2ccc(Cl)cc2)o1` is 61% (active).
With `Cc1ccc(C(=O)COc2ccccc2Cl)cc1C` the figure was -114% (inactive); with `c1ccc2c(c1)CCN2c1nc(N2CCOCC2)c2n[nH]nc2n1`, 83.5% (active).
Regarding `COc1cc(C(=O)N2CCC(Cc3ccccc3)CC2)c([N+](=O)[O-])cc1OC`, the inhibition was 54.1% (active).
The figure for `Cc1ccn2c(-c3csc(Nc4ccc(N)cc4)n3)c(C)nc2c1` is 64.7% (active).
For `Cc1cc([N+](=O)[O-])nn1CCCC(=O)Nc1cc(Cl)ccc1O`, the inhibition was 2% (inactive).
With `Cc1cc(OC(=O)C=Cc2ccccc2)c([N+](=O)[O-])c(=O)[nH]1` the figure was 7.1% (inactive); with `O=C(c1ccc(F)cc1)N1CCC(N2CCC(C(=O)N3CCCCC3)CC2)CC1`, -3.3% (inactive); with `O=C(Cc1nc(-c2ccccn2)n[nH]1)NC1CCCCCC1`, 98% (active).
In the case of `O=C(c1cccs1)N1C[C@H](n2cc(C3CC3)nn2)[C@@H](O)C[C@@H]1c1ccccc1`, the inhibition was 4.1% (inactive).
The figure for `CS(=O)(=O)c1ccc2nc(NC(=O)/C=C/c3ccccc3)sc2c1` is 76% (active).
Turning to `Cc1oc2c(Cl)c(Cl)c(O)cc2c1[N+](=O)[O-]`, the inhibition was 32% (inactive).
With `COc1ccccc1C(CCNCc1ccccc1)c1ccc2c(c1)OCO2` (configuration not stated) the figure was 47.4% (inactive); with `COc1cccc(N=Cc2cc(Br)ccc2O)c1`, 13% (inactive); with `CCOc1ccc(CN2CCCC2c2c(C)noc2CC)cc1` (configuration not stated), -51.7% (inactive).
The figure for `Cc1nc(-c2nnc(NC(=O)c3ccnn3C)o2)cs1` is 50.2% (active); for `O=C(Cc1ccc(F)cc1)NC1CCCC1` it is -1.1% (inactive); for `Cc1ccc(C(=O)N2CCN(c3nc(CN4CCCCC4)cs3)CC2)cc1F` it is 2% (inactive).
With `Cc1noc(-c2nn(C)c3c2CN(C(=O)Nc2cccc(C(F)(F)F)c2)CC3)n1` the figure was 28.3% (inactive); with `CCOc1cccc2c1OC(c1cccc(OC)c1OC)N1N=C(c3ccc(C)o3)CC21` (configuration not stated), 67% (active); with `CC(C)Oc1ccccc1OCCNCc1ccco1`, -1.4% (inactive).
Turning to `CCCNc1cc(N2CCCC(CCC(=O)N3CCN(CCC)CC3)C2)ncn1` (configuration not stated), the inhibition is 5.87% (inactive).
`O=C(c1ccc(F)cc1)N1CCCC1c1ccccc1F` (configuration not stated): the inhibition is -8.08% (inactive).
As for `COc1ccc(-c2ccc3nc(N4CCC(C(N)=O)CC4)sc3n2)cc1`, the inhibition was 27% (inactive).
`Cc1ccc(NC(=O)c2cnn3c2NC(c2ccco2)CC3C(F)(F)F)cc1C` (configuration not stated): the inhibition was -4% (inactive).
With `Cc1ccc(NC(=O)CN2CCN(c3ccccn3)CC2)cc1F` the figure was 2% (inactive).
For `COc1cc(C=O)cc(Br)c1OCc1ccccn1`, the inhibition was -0.1% (inactive).
With `COC(=O)c1ccc(CN2CCCC2c2cc(C)on2)cc1` (configuration not stated) the figure was 1.57% (inactive); with `O=C(N1CCCC1)C12CC3CC(C1)CC(c1ccccc1)(C3)C2`, 2.5% (inactive).
Regarding `Cn1cccc1CN(C(=O)Nc1ccccc1Cl)C1CC1`, the inhibition was 22% (inactive).
Regarding `O=[N+]([O-])c1c(Cl)cc(Cl)c2nsnc12`, the inhibition was 88% (active).
With `Cc1ccc(C(C)C)cc1OCCN1CCCC1` the figure was -3.2% (inactive).
Consider `CCCCC(=O)Nc1n[nH]c(C)c1-c1ccc(Cl)cc1`, for which the inhibition was 2.8% (inactive).
Take `CCOC(=O)N1CCC2(CC1)N=C(c1ccccc1O)CC(c1ccc(F)c(Cl)c1)N2` (configuration not stated): the inhibition is 51.8% (active).
For the compound `COc1ccc(C2=NC3(CCCCC3)N(CC(=O)Nc3ccc4c(c3)OCO4)C2=O)cc1`, the inhibition is 3.31% (inactive).
With `COCCNC(=O)Nc1nc(-c2ccccn2)cs1` the figure was 95.6% (active).
For the compound `Cn1cc(C(NS(=O)(=O)c2ccc(Cl)cc2)C(Cl)(Cl)Cl)c2ccccc21` (configuration not stated), the inhibition is 77% (active).
Take `CC(=O)NC1CCN(c2ccccc2C(=O)N(C)C2CCCCC2)CC1`: the inhibition was 11.4% (inactive).
With `Cc1ccc(F)cc1NC(=O)Cc1nn(C)c(=O)c2ccccc12` the figure was 3% (inactive); with `O=C(CCC(=O)N1CC2CCCN2c2ccccc21)NCCCN1CCCC1` (configuration not stated), 71.5% (active); with `CSCCC(NS(=O)(=O)c1cccs1)C(=O)O` (configuration not stated), -3.2% (inactive).
With `O=C(O)COc1ccccc1C(c1c[nH]c2ccccc12)c1c[nH]c2ccccc12` the figure was 88.9% (active); with `CN(C(=O)Cc1c[nH]c2ccccc12)C1(C(=O)NC2CCCCC2)CCCCC1`, 6% (inactive); with `CC(=O)Nc1ccc(N2CCCCC2)nc1`, 2.4% (inactive).
With `CCc1onc(C)c1C1CCCN1Cc1cc(Br)ccc1F` (configuration not stated) the figure was -71.3% (inactive).
For the compound `O=[N+]([O-])c1ccc(C=Nc2ccc(N=Cc3ccc([N+](=O)[O-])cc3)cc2)cc1`, the inhibition is 4% (inactive).
Consider `COC(=O)c1ccccc1NC(=O)N1CCc2[nH]cnc2C1c1ccncc1` (configuration not stated), for which the inhibition is 7.22% (inactive).
Turning to `Cc1ccc(NC(=O)N2CCC3(CC2)Nc2cc(F)ccc2-n2cccc23)c(Cl)c1`, the inhibition was 31.9% (inactive).
On to `CCn1cc(CCNC(C)=O)c2cccnc21`, for which the inhibition was -8.1% (inactive).
With `Oc1c(C(Nc2ccccn2)c2cccnc2)ccc2cccnc12` (configuration not stated) the figure was 100% (active); with `CCc1cc(C(=O)Nc2ccccc2)no1`, -4.5% (inactive).
The figure for `O=C(Nc1ccccc1I)c1ccccc1F` is -15.8% (inactive) and -24% (inactive).
The figure for `Cn1c(COc2ccc(Cl)cc2)nc2ccccc2c1=O` is 61.9% (active); for `Cc1nc(N)sc1-c1csc(Nc2ccc(O)cc2)n1` it is 41.5% (inactive); for `CCCn1cnc2c1c(=O)n(CC)c(=O)n2-c1ccc(C)cc1` it is 0.6% (inactive).

(Values after PubChem BioAssay AID1671202 (University of Kansas High Throughput Screening Laboratory, 2021).)
